Source: PubChem BioAssay AID1628 (Sanford-Burnham Center for Chemical Genomics, 2009)
The campaign covered roughly 190,000 compounds. About 930 (0.49%) were called active. This is one part of the list. Entries with a potency or affinity are not part of this list. Values without a mark were called inactive.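 The calls were made as follows: active = z-score of insulin promoter reporter brightness in nuclei below -3 at 5 µM, with at least 500 cells counted; inconclusive = wells with under 500 cells, flagged as toxic or sparse; inactive = the rest.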

Test: decrease of insulin promoter-GFP reporter – imaging, high-content screening, mouse beta cells (AID 1628)
Conditions: MIN6 insulin promoter GFP reporter, at 5 µM, hits give low values

Structure (SMILES)	z-score
O=C(Nc1cccnc1)c1ccc(S(=O)(=O)c2ccc(Cl)cc2)cc1	1.01
CCc1nc(Nc2ccc(N3CCN(C(C)=O)CC3)cc2)c2oc3ccccc3c2n1	-4.54 (active)
O=C(COc1ccc2ccccc2c1Br)Nc1ncn[nH]1	1.51
Cc1ccc(CNc2ccc3c(c2)OCO3)c(C)c1	3.69
O=C(C1=NN(c2ccccc2)C2C(=O)N(c3cccc(Cl)c3)C(=O)C12)c1ccccc1 (stereo not drawn)	3.17
CC(C)(C)C1CCc2c(sc(N)c2C(N)=O)C1 (stereo not drawn)	-5.29 (active)
Cc1c(-c2cc(C(=O)O)on2)cnn1C	1.94
COCCn1c(C)cc(C(=O)CSc2ncnc3sc4c(c23)CCC4)c1C	-8.03 (active)
O=C(Nn1c(-c2ccccc2)nc2ccccc2c1=O)c1ccco1	-0.06
CN1C2CCC1/C(=C/c1cccn1C)C(=O)/C2=C\c1cccn1C	3.1
C/C(=N\S(=O)(=O)c1ccc(C)cc1)N1CCN(S(=O)(=O)c2ccccc2)C1	3.52
C/C(=N\NC(=O)C1CCCN(S(=O)(=O)c2ccccc2)C1)c1ccccn1 (stereo not drawn)	-3.38 (active)
c1ccc2c(c1)CCN(CCCNc1nc3ccccc3n3cnnc13)C2	-3.05 (active)
CC(=O)NCCN=C(C)c1sc2ccccc2c1O	-3.06 (active)
CCCNC(=O)c1cc(OC)c(OC)cc1[N+](=O)[O-]	-4.31 (active)
O=C(NCc1cccnc1)c1cnn2ccccc12	-7.96 (active)
c1ccc(CCn2nnnc2C(c2cccs2)N2CCN(Cc3ccc4c(c3)OCO4)CC2)cc1 (stereo not drawn)	-4.21 (active)
CC1=C/C(=C\C=C(C#N)C#N)N(C)c2ccccc21	4.05
CCOC(=O)c1sc2cc([N+](=O)[O-])cc(SCC(C)C)c2c1N	13.9
O=C1Nc2ccc(Br)cc2C12NNc1ccccc1O2 (stereo not drawn)	14.4

Structure (SMILES)	z-score
c1ccc2c(c1)[nH]c1c(NCC3CCCO3)ncnc12 (stereo not drawn)	-3.45 (active)
CCCN(CCC)S(=O)(=O)c1ccc(C(=O)OCCN2C(=O)c3cccc4c(N5CCOCC5)ccc(c34)C2=O)cc1	6.18
O=C(COC(=O)c1cc(S(=O)(=O)N2CCOCC2)ccc1O)NCC1CCCO1 (stereo not drawn)	3.77
Cc1sc2ncnc(NCCCn3ccnc3)c2c1C	-3.16 (active)
CCOC(=O)c1ccc2[nH]c3ccccc3c2c1	-0.27
Cc1cccc(-c2nnc3sc(-c4ccccc4C)nn23)c1	-3.32 (active)
CCOC(=O)CN1CC23C=CC(O2)C(C(=O)Nc2cc(OC)ccc2OC)C3C1=O (stereo not drawn)	4.17
O=C(Cn1cnc2c(cnn2-c2ccc(F)cc2)c1=O)N1CCCc2ccccc21	1.13
O=C(NC1C=CS(=O)(=O)C1)c1sc2ccccc2c1Cl (stereo not drawn)	3.86
Cc1cccc(-c2ncc(CN3CCCC(CO)(Cc4ccccc4C)C3)cn2)c1 (stereo not drawn)	3.13
C#CCn1c(=NC(=O)c2sc3ccccc3c2Cl)sc2cc(S(N)(=O)=O)ccc21	-3.78 (active)
CC(C)N1CCc2c(sc(NC(=O)c3cc4cc([N+](=O)[O-])ccc4s3)c2C(N)=O)C1	7.47
Cc1cc2c(=O)n(Cc3ccco3)c(SCC(=O)c3ccc(Cl)s3)nc2s1	-9.67 (active)
CCn1c(SCC(=O)Nc2nc3ccc(OC)cc3s2)nc2c1c(=O)n(C)c(=O)n2C	-3.33 (active)
CN(C)c1ccc(/C=N/NC(=O)CN(c2ccccc2Cl)S(C)(=O)=O)cc1Br	3.57
CCN(CC)c1ccc(/C=C(\C#N)C(=O)c2ccc(Br)cc2)cc1	3.66
COc1ccc(N(C(=O)Cc2cccs2)C2C=CS(=O)(=O)C2)cc1 (stereo not drawn)	3.14
COc1ccc(-c2cc(C(F)F)n3ncc(C(=O)NCC4CCCO4)c3n2)cc1 (stereo not drawn)	-5.37 (active)
Cc1cc(C)c(C(=O)O)c(CC(C)(C)C(=O)O)c1	3.14
CC(C)N1CCc2c(sc(NC(=O)c3ccc(S(=O)(=O)N4CCc5ccccc54)cc3)c2C(N)=O)C1	4.91

Structure (SMILES)	z-score
CCc1ccccc1NC(=S)N(CCN(C)C)C(C)c1ccccn1 (stereo not drawn)	-5.14 (active)
CCOc1ccc(CN(Cc2ccco2)C(c2cccs2)c2nnnn2C(C)(C)C)cc1 (stereo not drawn)	-3.47 (active)
Nc1ncnc2c1ncn2CCOc1ccccc1	-4.5 (active)
COC(=O)c1sccc1NC(=O)c1cc(OC)c(OC)c(OC)c1	3.71
Cc1cccc2cc(CN(Cc3cccs3)C(c3nnnn3C3CCCC3)C(C)C)c(=O)[nH]c12 (stereo not drawn)	-4.88 (active)
COc1ccc(CC(=S)N2CCOCC2)cc1	-4.87 (active)
CCCCc1nnc(NC(=O)CSc2nc(O)c(Cc3ccccc3)c(=O)[nH]2)s1	2.27
O=C(CSc1ccc(-c2ccccc2)nn1)NCC1CCCO1 (stereo not drawn)	3.02
CCOC(=O)c1cnc(-n2nc(C)cc2C)nc1NCc1ccccc1	-3.75 (active)
Cc1ccc2nc(SCC(=O)Nc3ccc(C)c([N+](=O)[O-])c3)[nH]c2c1	-4.5 (active)
Cc1cc2nc3c(=O)n(C4CCCCC4)c(=O)[nH]c3nc2cc1N	7.94
Cc1ccc(S(=O)(=O)CCC(=O)NCCN2C(=O)S/C(=C/c3ccc(F)cc3)C2=O)cc1	-5.68 (active)
Cc1cccc(NC(=O)Nc2ccc(C#N)cc2)n1	3.41
CCN(Cc1ccccc1)C(c1cccs1)c1nnnn1C1CCCCC1 (stereo not drawn)	-3 (active)
COC(=O)c1ccccc1NC(=S)N1CCC(N2CCCCC2)CC1	1.65
Cc1cccn2c(=O)c(/C=C3\SC(=S)N(CC(C)C)C3=O)c(NCCCOC(C)C)nc12	12.1
CC(C)C[C@@H]1NC(=O)[C@H](C(C)C)NC(=O)c2cc([N+](=O)[O-])cc(I)c2NCC[C@@H](C(N)=O)NC1=O	-5.69 (active)
CCOC(=O)CSc1nc2cc3c(cc2cc1CC)OCCO3	0.81
